Measured values: ChEMBL document CHEMBL3988442, “University of Dundee, Small-Polar-MMV Screening Library” (2021)

Key:
[1] = target: T1, Aspartate--tRNA(Asp/Asn) ligase (Mycobacterium tuberculosis (strain ATCC 25618 / H37Rv)) (UniProt P9WFW3); experiment: Assay for Asp RNA synthetase-1 from Mycobacterium tuberculosis; assay type: functional; parameters: scale not given: direction of the effect not stated beside the values; details: 30 µM; note: in the data most compounds retested in dose-response had high values
T1 sequence (whole entry): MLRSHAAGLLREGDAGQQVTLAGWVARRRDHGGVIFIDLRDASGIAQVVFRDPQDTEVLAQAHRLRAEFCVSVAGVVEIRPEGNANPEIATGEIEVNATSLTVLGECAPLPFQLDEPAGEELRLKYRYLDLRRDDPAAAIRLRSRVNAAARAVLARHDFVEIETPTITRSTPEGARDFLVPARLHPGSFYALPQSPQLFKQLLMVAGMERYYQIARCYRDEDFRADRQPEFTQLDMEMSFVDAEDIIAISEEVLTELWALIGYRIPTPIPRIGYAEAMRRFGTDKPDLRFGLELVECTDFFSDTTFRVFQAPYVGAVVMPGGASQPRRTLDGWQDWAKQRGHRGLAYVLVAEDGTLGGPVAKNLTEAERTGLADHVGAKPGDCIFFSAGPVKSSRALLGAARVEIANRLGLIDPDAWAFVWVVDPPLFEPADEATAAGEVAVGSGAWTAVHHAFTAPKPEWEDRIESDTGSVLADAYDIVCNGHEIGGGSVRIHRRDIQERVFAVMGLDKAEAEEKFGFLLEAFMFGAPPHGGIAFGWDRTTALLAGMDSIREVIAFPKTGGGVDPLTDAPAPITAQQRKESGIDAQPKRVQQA

[2] = target: Shiga toxin 2 (Escherichia coli O157:H7) (UniProt P09385+P09386); experiment: E. coli 0.157:H7 Shiga Toxin SOP - stx2 screening assay; assay type: functional; parameters: scale not given: direction of the effect not stated beside the values; details: 30 µM

Compound	Percent Effect [1] [%]	Percent Effect [2] [%]
CCO[C@H]1CO[C@@]2(CCCN(Cc3nc(C)cs3)C2)C1	-4.51	-13.5
Cc1nc(CN2CCCC(NCCc3ccccc3Cl)C2)no1 (centres undefined)	-1.91	10.1
CC(C)OCCN(Cc1cccc(O)c1)C1CCC(O)CC1 (centres undefined)	3.29	-13.5
O=C(C1CCOCC1)N1CC[C@H]2C[C@@H](c3ccncn3)O[C@@H]2C1	1.69	-27.6
CC(C)(C)c1ncc2c(n1)CN(C(=O)c1ccc(-c3nc[nH]n3)cc1)C2	-2.37	-62.9
CCN(C)c1ncnc2c1CCN(Cc1ccoc1)CC2	5.11	-28.5
Cc1ncsc1CN1C[C@@H]2COC[C@]2(C(=O)NCC2CC2)C1	0.838	-13.5
CC(C)c1cc(NC(=O)CN2CCc3c(nc(C(C)C)n3C)C2)on1	-3.67	-13.4
CNc1cc2c(nn1)CCN(C(=O)c1cc(F)cc(F)c1)C2	-0.49	12.4
Cc1csc(CNC(=O)NCCc2ccc3c(c2)OCCO3)n1	-5.39	-15.4
Cc1ccc(-c2nc(CN3CCOC(Cn4cccn4)C3)cs2)o1 (centres undefined)	-1.71	-9.02
CC(NC(=O)NCCNc1cnccn1)c1cccs1 (centres undefined)	-0.971	-34.6
Cc1nc(CN2C(=O)COC3(CCN(Cc4ccco4)CC3)C2C)cs1 (centres undefined)	-2.99	-19.9
Cc1oc(-c2nc(C#N)c(N(C)C)o2)cc1S(=O)(=O)N1CCCC1	0.145	-18.1
CCOC(=O)CN1CCC2(CC1)CC(=O)c1ccc(OC)cc1O2	-2.78	10.6
NC(=O)CCOc1nc(-c2ccccc2Cl)no1	-4.51	-35.8
Cc1n[nH]c(C2CN(C(=O)CCc3ccco3)CCO2)n1 (centres undefined)	7.13	-9.36
